According to PubChem BioAssay AID1053143 (Broad Institute, 2014):
The campaign covered roughly 3,400 compounds. About 120 (3.5%) were called active. These entries were drawn from the full list. Entries with a potency or affinity are not part of this list. Unmarked numbers belong to inactive results. The rule behind the calls is not given here.

Test: viability loss in HepG2 hepatoma cells – cell-based, ATP luminescence, cherry-pick, activator set 2, cytotoxicity control, dose response (AID 1053143)
Settings: CellTiter-Glo ATP luminescence, 72 h; series mostly up to 26 µM; activity change, negative = cytotoxicity: at the top concentration

SMILES	activity change, negative = cytotoxicity
CCCC(=O)Nc1ccc2oc(-c3cccnc3)nc2c1	-9.19%
Cc1ccc(NC(=O)Nc2cccc(C)n2)cc1	-7.97% [at 6 µM]
O=C(CC(=O)c1ccccc1)Nc1ccccc1	0.16%
CC(=O)Nc1cccc(NC(=O)CCCC(=O)O)c1	-2.64%
O=C(Nc1cc(F)c(Br)cc1F)c1ccc(Cl)cc1	4.77%
Cc1cnc(NC(=O)c2ccc3ncsc3c2)s1	-12.4%
NC(=O)Cc1c[nH]c2cccc(O)c12	-2.19%
CCn1c(O)c(C#N)c(C)cc1=O	20.8%
c1csc(-c2nc(N3CCCCC3)no2)c1	-5.95%
O=C(Nc1ccc(F)cc1F)c1csc(-c2cccs2)n1	-6.08%
Fc1cccc(CSc2ccc(-c3ccco3)nn2)c1	-3.59%
CC(SCc1ccccc1)C(=O)Nc1ccccc1 (stereo unspecified)	-19.4%
COc1c(OC(C)=O)ccc(/C=C/c2ccc3cccc(OC)c3n2)c1[N+](=O)[O-]	-13.7%
COc1cccc(/C=C/c2ccc3cccc(O)c3n2)c1OC	-17.3%
CCOC(=O)c1cc(OCC)c2c(ccc3ccccc32)n1	-16.6%
COc1cccc(/C=C/c2ccccn2)c1O	2.62%
COc1ccc(-c2csc(NC(=O)CC(C)C)n2)cc1	-14.7%
COc1ccccc1N1CCN(/N=C\c2ccc(C)o2)CC1	27.8%
COc1ccc(CCNC2CC(=O)N(CCc3ccccc3)C2=O)cc1OC (stereo unspecified)	-2.2%
COc1ccc2cc(-c3cccnc3)ncc2c1	-8.05%
COc1ccc(NC(=O)Nc2cc(C)ccn2)cc1	3.17%
O=[N+]([O-])c1ccc(Nc2nccc(Cl)n2)cc1	-17.5% [at 12 µM]

SMILES	activity change, negative = cytotoxicity
Clc1nc(Nc2ccccc2)nc(Nc2ccccc2)n1	-9.79%
COc1ccc(Nc2nc(N)nc(CSc3nccn3C)n2)cc1	-1.36%
COc1ccc(Nc2ccc3ccccc3c2)cc1	0.933%
O=C(c1ccc(Cl)c([N+](=O)[O-])c1)N(Cc1ccc(Cl)cc1)C1CCS(=O)(=O)C1 (stereo unspecified)	-4.46%
Cn1nnc(NC(=O)C(c2ccccc2)c2ccccc2)n1	1.29%
O=C(CNC(=O)c1ccccc1)OCC(=O)N1N=C(c2ccc(Cl)cc2)CC1c1ccco1 (stereo unspecified)	0.766%
C#CCNC(=O)/C=C/c1ccc(OC)cc1	-15.5%
Cc1nc2ccc(NC(=O)c3ccc(Cl)s3)cc2s1	9.53%
C=CCOc1ccc2c(OC)c3ccoc3nc2c1OC	-3.4%
CCCC(=O)N(C)c1nnc(-c2ccc(OC)cc2)s1	-14.6%
COc1ccc(C)cc1NC(=O)C1CCCN1S(=O)(=O)c1ccccc1F (stereo unspecified)	-12.2%
Cn1cccc1C(=O)OCC(=O)c1cc2ccccc2o1	15.6%
COc1cc(Cl)ccc1OCc1cc(C(=O)N2C[C@@H]3CCC[C@H]2C3)no1	5.09% [at 12 µM]
O=C(/C=C/c1ccco1)Nc1nc(-c2ccccc2)cs1	-19.8%
Nc1cc(-c2ccc(Cl)cc2)nn1-c1ccccc1	-12.7%
Cc1occc1C(=O)O/N=C(\N)c1ccc(Cl)cc1	36.1%
O=C(Nc1nc(=O)c2ccccc2s1)c1ccccc1	-0.099%
O=C(Nc1nc2ccccc2s1)c1ccc(F)cc1	-23%
O=C(c1ccccc1)c1cnc(-c2ccc(Cl)cc2)s1	-21.5%
CCCC(=O)N/C(N)=N/c1nc2ccccc2o1	-11.3%
Cc1nc(Nc2ccccc2)sc1C(=O)c1ccccc1	5.72%
Nc1nc(Nc2ccccc2F)sc1C(=O)c1ccccc1	25.7%

SMILES	activity change, negative = cytotoxicity
Cc1ccc(Nc2ncccc2C(N)=O)cc1[N+](=O)[O-]	-16.8%
CCOC(=O)c1ccc(N2Cc3ccccc3C2=NC(=O)c2ccncc2)cc1	0.403%
Cc1ccc(Nc2nc3ccccc3o2)cc1F	-28.7% [at 12 µM]
O=c1sc2ccccc2n1CCCOc1ccccc1	-13.9%
Cn1c(-c2ccc([N+](=O)[O-])cc2)nc2ccccc21	-8.29%
Cc1ccc(OCCn2cnc3ccccc3c2=O)c([N+](=O)[O-])c1	-2.42%
Fc1cccc(-c2ncc(-c3ccccc3)o2)c1	-8.72%
Cc1cc(NC(=O)c2ccccc2)sc1C	-41.8%
CCOC(=O)c1ccc2nc(NC(C)=O)sc2c1	8.97%
O=C(Nc1nc2ccc([N+](=O)[O-])cc2s1)c1ccco1	-10.7%
O=C(Nc1cc(-c2ccccc2)cs1)c1ccco1	-12.4%
Cc1cc2sc(NC(=O)c3ccco3)nc2cc1Cl	-2.65%
O=C(Nc1nc2c(ccc3ccccc32)s1)c1ccco1	-31.8%
CCOc1ccc(NC(=O)Cc2ccccc2)cc1	-19.9%
COC(=O)c1sc2nc3c(cc2c1N)CCCC3	-2.91%
CC(C)c1ccc(NC(=O)c2cccc(Br)c2)cc1	17.8%
COc1cc(/C=N/NC(=O)CNC(=O)c2ccccc2)ccc1OC(=O)c1cccs1	-19.2%
O=C(Nc1nc2ccc(Cl)cc2s1)C1CC1	-16%
CCC1CCCCN1S(=O)(=O)c1ccc(NC(=O)C2CC(=O)N(C(C)(C)C)C2)cc1 (stereo unspecified)	-2.85%
O=c1[nH]c2ccccc2nc1CCc1ccccc1	-9.94%
COc1cc(OC)cc(C(=O)NCC(=O)Nc2ccc(C)c(Cl)c2)c1	0.049%
Cc1cc(N2CCCCC2)nc2ccc(NC(=O)CCC(=O)NCCC(C)C)cc12	-18.6%

SMILES	activity change, negative = cytotoxicity
CCn1ccc(C(=O)Nc2ccc(Cl)cn2)n1	-0.072%
O=C1c2ccccc2-c2nc3ccccc3cc21	-16.9%
c1ccc2c(c1)Cc1cc3ccccc3nc1-2	-11.6%
CC(C)Sc1ccc(C(=O)Nc2ccc(F)cc2F)cn1	-2.75%
CCC(C)Sc1ccc(-c2nc3ccc(Cl)cn3c2NCc2ccccc2)cc1 (stereo unspecified)	-18.8%
CN(Cc1ccsc1)C(=O)CCc1nnc(CCCc2ccccc2)o1	-9.96%
O=C(Nc1ccccn1)C(=O)Nc1ccccn1	-5.28%
Cc1n[nH]c(=O)nc1N/N=C/c1ccco1	13.9%
Cc1nc(-c2ccc(NC(=O)c3ccccc3Br)cc2)cs1	-4.14%
Cc1nc(-c2ccc(NC(=O)CC(C)C)cc2)cs1	-11.5%
O=C(Nc1ccccc1N1CCN(c2ccccc2)CC1)c1ccccc1	-2.97%
O=C(NC(=O)c1ccccc1)Nc1ccccc1O	-14.8%
CCCNC(=O)Nc1cccc(C(=O)OC)c1	-14.5%
c1ccc(-c2cnnc(-c3ccccn3)n2)cc1	-3.23%
Nc1ccc2nc(-c3ccccc3)cnc2c1	-14.5%
O=C(Nc1nccs1)c1cc2c(s1)-c1ccccc1OC2	-3.47%
Cc1cc(O)c(NC(=O)c2cccc([N+](=O)[O-])c2)cc1C	1.55%
COc1ccc(CCN2C(=NC(C)=O)SC3CS(=O)(=O)CC32)cc1OC (stereo unspecified)	1.28%
Clc1ccccc1C=NNc1ccccn1	-19.2%
COc1cccc(N/N=C/c2cccc(Br)c2O)c1	-1.94%
CCCCSc1nnc(-c2ccc(C)cc2)n1C	-6.32%
Cc1ccc(/C=C/c2nc3ccccc3[nH]2)o1	-25.4%

SMILES	activity change, negative = cytotoxicity
Clc1ccc(Cn2c(/C=C/c3ccco3)nc3ccccc32)cc1	-7.76%
COc1ccccc1C(=O)Nc1ccc2c(C)cc(=O)oc2c1	7.5%
c1ccc2[nH]c(SCC3CCCCO3)nc2c1 (stereo unspecified)	9.84%
Oc1ccc(-c2cnc3ccccc3n2)cc1	-12%
Cc1cc2ncc(-c3ccccc3)nc2cc1C	-23.2%
Cn1c2nc3ccccc3c-2nc2ccccc21	-1.19%
CCCCOC(=O)Nc1ccc(C(=O)OC)cc1	-10.3%
CC1CCc2nc3sc4c(c3c(N)c2C1)CCCC4 (stereo unspecified)	-18.5%
COc1ccc(-c2nc3ccccc3s2)cc1NC(C)=O	6.95%
O=C(Nc1nc(-c2nc3ccccc3s2)cs1)C1CC1	-14.7%
Cc1nn2c(=O)cc(COC(=O)c3c(F)cccc3Cl)nc2s1	11.9%
COc1ccc(/C=C/c2nnc(NC(C)=O)s2)cc1	-7.78%
Cc1csc(NC(=O)c2ccc(C)s2)n1	-0.98%
COc1cccc(C(=O)Nc2nc(C)cs2)c1	-14.1%
O=C(/C=C/c1cccs1)NCc1cccs1	-4.94%
O=C(Nc1ccc2c(c1)OCO2)c1ccccn1	-28.9%
O=C(O)c1ccc(-c2noc(-c3ccccc3Cl)n2)cc1	-9.54%
O=C(Nc1cccc(F)c1)Nc1ccc2c(c1)CCC2	-10.1%
O=C(Nc1ccc(F)cc1)Nc1ccc2c(c1)CCC2	0.599%
COc1cc(/C=C/C(=O)N2C(=O)c3cccc(N)c3C2=O)cc(OC)c1OC	-13.5%
COc1cc(/C=C/C(=O)OCC(=O)NCCc2ccccc2)cc(OC)c1OC	-6.38%
Cc1cc(C(=O)COC(=O)c2ccc(O)cc2O)c(C)n1C(C)C	-5.63%

SMILES	activity change, negative = cytotoxicity
c1ccc(-c2csc(N3CCOCC3)n2)cc1	-5.01%
Nc1nc(-c2ccc3c(c2)CCO3)cs1	-9.81%
O=c1oc2ccccc2c2c1ncn2CCN1CCOCC1	1.21%
O=S(=O)(c1ccc(Cl)cc1)N1CCN(Cc2ccc(O)c3ncccc23)CC1	-26.6%
COc1cc(/C=N/Nc2ccc(Cl)c(C(=O)O)c2)ccc1OC(=O)c1cccs1	-11.9%
O=C(c1ccc(N2CCOCC2)cc1)c1cccs1	27.7%
CCc1ccc(CNCCNC(=O)c2ccco2)cc1	-19.8%
O=c1c2ccccc2nnn1CSc1nnc2ccccn12	-3.79%
CCC(C)(C)c1ccc2c(c1)C(=O)c1ccccc1C2=O	-13.3%
O=C(NCCO)c1ccc2c3n(nc2c1)-c1ccccc1CO3	-34%
O=C(c1ccc2c3n(nc2c1)-c1ccc(Cl)cc1CO3)N1CCOCC1	-29.3%
COCCNC(=O)c1ccc2c3n(nc2c1)-c1ccc(C)cc1CO3	-14.6%
O=C(O)c1ccc2c3n(nc2c1)-c1ccc(Cl)cc1CO3	-30.5%
CCOC(=O)c1sc(=NC(=O)c2ccccc2Br)n(C)c1C	22.1% [at 12 µM]
COc1ccc(CCC(=O)Nc2nnc(C)s2)cc1	-5.22%
CC(=O)Nc1ccc(-c2cc(N)n(-c3ccccc3)n2)cc1	-17.1%
Cc1ccc(OC(=O)c2c(C)nn(-c3ccccc3)c2C)cc1	5.12%
Cc1ccc2cc(/C=C/C(=O)c3ccco3)c(Cl)nc2c1	-14.8%
CCOC(=O)N1N=C(CC)CC1(O)C(F)(F)F (stereo unspecified)	10.4%
COC(=O)c1ccc(-c2cc3onc(-c4ccccc4)c3c(=O)n2C)cc1	13%
Cn1c(-c2ccc(F)c(F)c2)cc2onc(-c3ccccc3)c2c1=O	-9.83%
